EPAC2 agonist – EPAC2 (human) agonism; EPAC2 activation, biochemical qHTS; response scale: 100% = 6.5 mM cAMP response; Potency, µM (titrated, usually from 154 µM), without a hit: at the highest dose activation, hits mostly activators; Q8WZA2; AID 720711; 360,000 tested, 0.079% active; also: potency is read from the fitted curve at half-maximal effect; nearly all actives have a fitted effect of over 50% in size
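Compounds were titrated in qHTS against a Rap1B-BODIPY-GDP (250 nM) complex with EPAC2 (100 nM) and GDP (50 uM). BODIPY-GDP release tracked at 480/540 nm over 30 min at room temperature, normalized to 6.5 mM cAMP.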
EPAC1 antag – antagonists of human EPAC1; O95398; 360,000 tested, 0.14% active; Potency, µM (titrated, usually from 115 µM), inactives show at the highest dose activity change, negative = inhibition, most hits filed as inhibitors; EPAC1 GEF assay, Rap1b-BODIPY-GDP exchange fluorescence;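 also: potency is read from the fitted curve at half-maximal effect; plate controls were vehicle for no effect and positive control for full effect; nearly all actives have a fitted effect of over 50% in size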
hERG WT inh – inhibitors of human wildtype KCNH2 potassium channel; Q12809; activity change, % at 1.84 µM; 340,000 tested, 0.37% active; U2OS, BacMam KCNH2, thallium flux FluxOr; stronger effect = lower value;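 active = maximum activity change below -70%; inconclusive = maximum activity change between -70% and -50%; inactive = maximum activity change above -50%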; also: % is scaled to controls: 0 for no effect and ±100 for the full control effect
Target sequence (Q12809 whole entry, looked up): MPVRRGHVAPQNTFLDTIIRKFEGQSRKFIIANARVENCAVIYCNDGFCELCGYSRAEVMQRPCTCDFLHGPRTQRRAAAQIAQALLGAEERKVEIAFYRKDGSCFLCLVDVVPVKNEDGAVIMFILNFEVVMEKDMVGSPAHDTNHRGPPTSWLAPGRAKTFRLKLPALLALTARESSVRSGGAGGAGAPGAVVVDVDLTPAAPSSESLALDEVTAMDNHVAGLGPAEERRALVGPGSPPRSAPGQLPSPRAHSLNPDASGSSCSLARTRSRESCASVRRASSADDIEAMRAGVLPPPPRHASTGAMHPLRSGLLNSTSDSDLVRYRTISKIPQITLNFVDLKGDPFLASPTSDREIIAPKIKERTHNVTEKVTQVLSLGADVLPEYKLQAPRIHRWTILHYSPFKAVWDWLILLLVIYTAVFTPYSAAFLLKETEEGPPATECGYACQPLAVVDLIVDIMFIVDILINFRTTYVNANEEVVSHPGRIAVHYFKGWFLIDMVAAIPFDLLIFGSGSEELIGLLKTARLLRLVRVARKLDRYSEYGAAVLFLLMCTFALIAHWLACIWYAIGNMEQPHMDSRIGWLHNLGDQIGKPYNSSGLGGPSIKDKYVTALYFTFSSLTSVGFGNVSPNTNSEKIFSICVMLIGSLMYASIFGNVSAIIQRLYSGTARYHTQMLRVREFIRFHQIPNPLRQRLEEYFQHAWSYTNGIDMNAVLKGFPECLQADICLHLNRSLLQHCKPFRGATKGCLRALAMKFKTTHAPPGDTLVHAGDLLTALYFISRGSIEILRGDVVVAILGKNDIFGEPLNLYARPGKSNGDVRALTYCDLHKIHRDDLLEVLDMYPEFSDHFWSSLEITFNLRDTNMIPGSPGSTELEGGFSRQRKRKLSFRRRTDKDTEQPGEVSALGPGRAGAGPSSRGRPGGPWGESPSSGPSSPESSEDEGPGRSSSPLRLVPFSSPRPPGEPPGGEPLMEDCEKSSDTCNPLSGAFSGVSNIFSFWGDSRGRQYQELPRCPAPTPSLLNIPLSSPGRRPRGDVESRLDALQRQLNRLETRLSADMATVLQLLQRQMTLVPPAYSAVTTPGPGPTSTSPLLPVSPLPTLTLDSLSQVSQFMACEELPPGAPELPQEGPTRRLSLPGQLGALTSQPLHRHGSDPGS
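U2OS cells transduced with wild-type KCNH2 virus are loaded with FluxOr dye for 45 min, and thallium flux is measured in kinetic reads before and after stimulation buffer. Rate constants are normalized to DMSO controls.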
EPAC2 antagonist – antagonists of human EPAC2 | Potency, µM (highest dose often 114 µM), without a hit: top-dose activity, negative = inhibition, hits mostly inhibitors | Q8WZA2 | EPAC2 GEF exchange of Rap1B-BODIPY-GDP, fluorescence | 360,000 tested, 0.18% active; also: potency is read from the fitted curve at half-maximal effect; % is scaled to controls: 0 for no effect and ±100 for the full control effect; nearly all actives have a fitted effect of over 45% in size
EPAC1 agonist – EPAC1 (human) agonism | Potency, µM (highest dose often 154 µM), for the others: at the highest dose activation, most hits filed as activators | 360,000 tested, 0.073% active | O95398 | EPAC1 agonist qHTS, biochemical assay; response scale: 100% = response to 6.5 mM cAMP; also: potency is read from the fitted curve at half-maximal effect; nearly all actives have a fitted effect of over 60% in size
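Fluorescent GDP-exchange assay: 100 nM EPAC1 with 250 nM Rap1B preloaded with BODIPY-GDP and 50 uM GDP; compounds tested as concentration series, 5 min at room temperature, then read every 5 min for 30 min (ex 480/em 540 nm); normalized to 6.5 mM cAMP.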
KCNH2 3.1 block – blocks the human KCNH2 3.1 channel isoform; activity change, % (tested at about 1.8 µM); 340,000 tested, 0.95% active; U2OS KCNH2 3.1, thallium flux FluxOr; stronger effect = lower value;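 active = maximum activity change below -70%; inconclusive = maximum activity change from -70% to -50%; inactive = maximum activity change above -50%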;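 also: thallium influx rate constant from kinetic fluorescence after stimulation buffer; % is scaled to controls: 0 for no effect and ±100 for the full control effect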
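Normalized rate constant (relative to positive and negative DMSO controls) derived from a 2 min kinetic fluorescence read after stimulation; U2OS cells expressing the 3.1 isoform via virus at 1.77 x 10^8 /mL.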
An asterisk follows results filed as active; [ ] = another dose, or the depositor's remark. This is a sample that favours compounds with a hit; in the whole collection about 1.4% have one here. Unless noted, calls follow the shape of the dose curve; as a rule, active = well fitted curve in the direction sought with a large enough effect; inconclusive = small, poorly fitted or top-dose-only effect, or another doubt; inactive = no such curve, though single readings can be large; an effect the other way counts as inactive or inconclusive.

O=C(Nc1ccccc1N1CCN(C(=O)c2ccc(Cl)cc2)CC1)c1ccc2c(c1)OCO2 was read as EPAC2 agonist 10%, EPAC1 antag 0%, hERG WT inh -48, EPAC2 antagonist -6%, EPAC1 agonist 24% and KCNH2 3.1 block -82*.
`O=C(NC(c1ccccc1)c1ccccc1)c1cccc(S(=O)(=O)NCc2ccccc2)c1` gave EPAC2 agonist 4%, EPAC1 antag -22%, hERG WT inh -28, EPAC2 antagonist -6%, EPAC1 agonist 2% and KCNH2 3.1 block -71*.
`CSc1ccc(CN(C)CC(=O)N(C)CC(=O)Nc2ccccc2Br)cc1` gave EPAC2 agonist 4%, EPAC1 antag -16%, hERG WT inh 17, EPAC2 antagonist -13%, EPAC1 agonist 7% and KCNH2 3.1 block -16.
Screening CCOC(=O)N1CCN(C(=S)NC(=O)c2ccc(F)cc2)CC1 returned EPAC2 agonist 10%, EPAC1 antag 1%, hERG WT inh -5, EPAC2 antagonist 5%, EPAC1 agonist 0% and KCNH2 3.1 block -73*.
O=C(NC1C/C(=N/O)c2cc3c(cc21)OCO3)C(F)(F)F (stereo not given) was read as EPAC2 agonist 0%, EPAC1 antag -22%, hERG WT inh -1, EPAC2 antagonist -3%, EPAC1 agonist 1% and KCNH2 3.1 block 9.
CC(C)C(=O)Nc1ccc(NC(=O)c2cccc3c(Br)cccc23)cc1 was read as EPAC2 agonist -5%, EPAC1 antag -15%, hERG WT inh -13, EPAC2 antagonist -9%, EPAC1 agonist 6% and KCNH2 3.1 block 18.
For O=c1sc2ccccc2c(N2CCOCC2)c1[N+](=O)[O-] the results were EPAC2 agonist -1%, EPAC1 antag -4%, hERG WT inh 26, EPAC2 antagonist 0%, EPAC1 agonist 0% and KCNH2 3.1 block -2.
Screening COc1cc(OC)c(NC(=O)c2ccc3c(SCC(=O)O)c4c(nc3c2)CCCC4)cc1Cl returned EPAC2 agonist -2%, EPAC1 antag inconclusive, hERG WT inh 4, EPAC2 antagonist inconclusive, EPAC1 agonist 0% and KCNH2 3.1 block -104*.
For Cc1csc2c(N3CCN(C(=O)Nc4ccc(OC(F)(F)F)cc4)CC3)ncnc12 the results were EPAC2 agonist -10%, EPAC1 antag -13%, hERG WT inh 5, EPAC2 antagonist -15%, EPAC1 agonist 9% and KCNH2 3.1 block -92*.
CC1=C(C(=O)N2CCCCCC2)CC(CC(=O)NC2CCCC2)C(=O)N1Cc1ccc(C(C)(C)C)cc1 (stereo not given) was read as EPAC2 agonist 5%, EPAC1 antag -8%, EPAC2 antagonist -5% and EPAC1 agonist -1%.
Screening O=C(O)CN1C(=O)/C(=C\c2ccccc2OCc2ccccc2)SC1=S returned EPAC2 agonist 0%, EPAC1 antag -14%, hERG WT inh 3, EPAC2 antagonist inconclusive, EPAC1 agonist -1% and KCNH2 3.1 block 0.
Screening NS(=O)(=O)c1ccc(N/N=C/c2ccc(C(=O)O)cc2)c([N+](=O)[O-])c1 returned EPAC2 agonist 7%, EPAC1 antag -25%, hERG WT inh 19, EPAC2 antagonist inconclusive, EPAC1 agonist -8% and KCNH2 3.1 block 21.
For O=C1c2ccccc2S(=O)(=O)c2cc(N3CCC(C(=O)N4CCCCC4)CC3)ccc21 the results were EPAC2 agonist 25µM*, EPAC1 antag 14%, hERG WT inh 2, EPAC2 antagonist 53%, EPAC1 agonist 79µM* and KCNH2 3.1 block 1.
`COc1ccc(OC(C)C(=O)Nc2ccc(F)cc2F)cc1` (stereo not given) gave EPAC2 agonist -6%, EPAC1 antag inconclusive, hERG WT inh -136*, EPAC2 antagonist -11%, EPAC1 agonist -15% and KCNH2 3.1 block -190*.
For O=C(NC1CCCC1)C1CCCN1C(=O)Nc1ccccc1 (stereo not given) the results were EPAC2 agonist -7%, EPAC1 antag -1%, hERG WT inh 15, EPAC2 antagonist 10%, EPAC1 agonist -1% and KCNH2 3.1 block -87*.
Screening O=S1(=O)C=C(Oc2ccc(F)cc2)c2ccccc21 returned EPAC2 agonist 6%, EPAC1 antag 1%, hERG WT inh -3, EPAC2 antagonist -2%, EPAC1 agonist 6% and KCNH2 3.1 block -12.
`COc1ccc(CN(C)C(=O)c2cccc(C(=O)N(C)Cc3ccc(OC)cc3)c2)cc1` gave EPAC2 agonist 10%, EPAC1 antag 6%, hERG WT inh -17, EPAC2 antagonist 2%, EPAC1 agonist -7% and KCNH2 3.1 block 1.
For CC(C)C[C@H]1CN=C(Nc2ccccc2)N1CCC1CCCCC1 the results were EPAC2 agonist 3%, EPAC1 antag -27%, hERG WT inh 4, EPAC2 antagonist -13%, EPAC1 agonist 4% and KCNH2 3.1 block inconclusive.
O=S(=O)(NCC(c1ccco1)N1CCc2ccccc21)c1ccccc1 (stereo not given) was read as EPAC2 agonist 15%, EPAC1 antag -2%, hERG WT inh -11, EPAC2 antagonist 6%, EPAC1 agonist 100µM* and KCNH2 3.1 block 3.
COc1ccccc1/C=C/C=C1\Oc2c(ccc(O)c2CN2CCN(CCO)CC2)C1=O was read as EPAC2 agonist inconclusive, EPAC1 antag 118%, hERG WT inh -1, EPAC2 antagonist 47%, EPAC1 agonist 100µM* and KCNH2 3.1 block 0.
For CN(Cc1c(C(=O)N/N=C/c2c(F)cccc2Cl)nnn1-c1nonc1N)C1CCCCC1 the results were EPAC2 agonist 11%, EPAC1 antag -11%, hERG WT inh -5, EPAC2 antagonist 10%, EPAC1 agonist 1% and KCNH2 3.1 block 2.
Screening CCN1CCN(c2ccc(S(=O)(=O)N3CCCCC3)cc2NC(=O)/C=C/c2ccc([N+](=O)[O-])cc2)CC1 returned EPAC2 agonist -4%, EPAC1 antag -29%, hERG WT inh -43, EPAC2 antagonist -12%, EPAC1 agonist 13% and KCNH2 3.1 block -76*.
For Clc1ccc(-c2cc3ccccc3nc2N2CCOCC2)cc1 the results were EPAC2 agonist 7%, EPAC1 antag -28%, hERG WT inh 2, EPAC2 antagonist 56µM*, EPAC1 agonist 9% and KCNH2 3.1 block -6.
COc1cccc(C(=O)NCCCNC(=O)c2cccc(OC)c2)c1 was read as EPAC2 agonist 3%, EPAC1 antag 5%, hERG WT inh -6, EPAC2 antagonist 6%, EPAC1 agonist 2% and KCNH2 3.1 block -1.
Screening CC(C)n1cc(CN2CCCC(C(=O)Nc3cccc(-c4cc5ccccc5[nH]4)c3)C2)cn1 (stereo not given) returned EPAC2 agonist 17%, EPAC1 antag -28%, hERG WT inh -19, EPAC2 antagonist -7%, EPAC1 agonist -7% and KCNH2 3.1 block -95*.

Screens (PubChem)
